Results on 63 compounds are retold here after PubChem BioAssay AID2315 (National Center for Advancing Translational Sciences (NCATS), 2010).

Screen size: about 290,000 compounds; about 27,000 (9.3%) were called active. Many of the other results were omitted from the sample, so actives are more common in it than they were. Unmarked numbers belong to inactive results. No stated cut-off is given here; in the data, active means inhibition mostly above about 28% (no sharp cut-off); inactive means mostly below about 43%.

This assay is described as follows: A qHTS for Small Molecule Inhibitors of Shiga Toxin. Further: 0% is about no effect. As to conditions: Vero cells, Shiga toxin protein synthesis inhibition reporter; at 38.7 µM, hits give high values. (In general: Quantitative high-throughput screening tests each substance at several concentrations.)
For the compound `O=C(NCc1ccco1)C(=O)c1cn(CC(=O)N2CCCCCC2)c2ccccc12`, the inhibition (as a rule, the change of the read-out against control, counted positive when it falls) is 27.2%.
On to `O=C(CC(=O)N/N=C\c1ccc(F)cc1)NCCc1ccccc1`, for which the inhibition is 10.7%.
As to `CN(CCc1ccccn1)C1CCCN(S(=O)(=O)c2ccccc2Cl)C1` (stereo not drawn), the inhibition was -6.64%.
As for `CC(C(=O)N=Nc1c(O)n(C)c2ccc(Br)cc12)n1cnc2ccccc2c1=O` (stereo not drawn), the figure is -6.1%; as for `Cc1cccc(NC(=O)c2cc([N+](=O)[O-])ccc2N2CCN(C)CC2)c1`, 1.74%.
With `Cc1cc(C(=O)NNC(=S)Nc2ccccc2C)cs1`, the inhibition is 66.8% (active).
As for `COc1cccc(-c2nc3ccc(N4CCN(C)CC4)cc3[nH]2)c1`, the inhibition is -25.4%.
Take `COc1cc(OC)cc(C(=O)NCC(=O)OCc2csc(-c3ccccc3)n2)c1`: the inhibition was 21%.
As for `Cc1ccc2c(C)c(C(=O)N3CCC(N4CCC(C(=O)NC5CC5)CC4)CC3)oc2c1`, the figure is -13.3%.
Turning to `Cc1ccc(S(=O)(=O)c2nc(-c3cccs3)oc2NCc2cccnc2)cc1`, the inhibition is -2.32%.
In the case of `Cc1ccc(C(=O)NC2CCN(C(=O)Nc3ccc(F)cc3)CC2)cc1`, the inhibition is -7.26%.
As for `COc1ccc(N2CC(C(=O)NCCS(=O)(=O)N3CCN(c4ccccc4)CC3)CC2=O)cc1` (stereo not drawn), the figure is -3.67%; as for `Cc1cccc(C(=O)Nc2ccc(CC(=O)O)cc2)c1`, 18.5%.
In the case of `O=C(O)CC/C(=C\c1cc2c(cc1Br)OCO2)c1nc2ccccc2s1`, the inhibition is -7.28%.
For the compound `CSC(=S)N/N=C/c1c[nH]c2ccccc12`, the inhibition is 18.5%.
Regarding `Cc1cccc(N2CCN(C(=O)CCS(=O)(=O)c3ccc4c(c3)NC(=O)C(C)S4)CC2)c1C` (stereo not drawn), the inhibition was -11.3%.
As for `Cc1ccc(NC(=O)C2CCCN2C(=O)OCc2ccccc2)cc1C` (stereo not drawn), the figure is -4.8%; as for `C/C(=N/NC(=S)Nc1ccccc1)c1ccc2c(c1)OCO2`, 67.4%.
As for `CCOC(=O)c1csc(NC(=O)Nc2cccc(OC)c2)n1`, the figure is -3.25%; as for `Cc1ccc(NC(=O)OCCNC(=O)c2ccncc2)cc1`, 47.9%.
In the case of `Fc1ccc(-c2csc(-c3ccc(C4SCCS4)cc3)n2)cc1F` it was -3.43%; in that of `COc1cc(/C=N/Nc2nn3cnnc3c3ccccc23)cc(OC)c1OC`, 18.6%.
In the case of `CCOC(=O)C(CC)/C(C)=N\NC(=O)c1cccc(C)c1` (stereo not drawn), the inhibition was 66.3% (active).
In the case of `O=C(c1ccc(Cl)c(Cl)c1)N1CCCC1` it was -12.2%.
Take `O=C(NC1CC1)c1ccc2c(c1)NC(=O)c1ccccc1S2`: the inhibition is 13.2%.
In the case of `COc1cccc(-c2nc3cc(C)ccc3o2)c1`, the inhibition was 65% (active).
In the case of `O=C(Nc1ccc(Cl)cn1)c1ccc2c(c1)OCCO2`, the inhibition was 32.4%.
In the case of `CCn1nc(C)c(/C=N/NC(=O)Cc2ccc(Cl)cc2)c1C` it was 81.2% (active); in that of `C/C(=N/NC(=O)C1COc2ccccc2O1)c1ccco1` (stereo not drawn), 3.3%; in that of `Cc1nn(C)c(Cl)c1CN1CCC(n2nccc2NC(=O)C2CCCC2)CC1`, -4.44%.
In the case of `CCCCc1nc2cc(C(=O)N3CCCCC3CCO)ccc2o1` (stereo not drawn) it was 105% (active); in that of `O=C(CN1C(=O)COc2ccccc21)NCCN1CCc2ccccc2C1`, 29.8%.
As for `O=C1CCC(C(=O)N2CCN(c3ccccc3Cl)CC2)CN1CC1CCCCC1` (stereo not drawn), the figure is -2.81%; as for `CC(C)(C)c1ccc(C(=O)N2CCC(C(=O)N3CCCCC3)CC2)cc1`, -4.15%; as for `COc1ccccc1C(=O)Nn1cnnc1`, -6.2%.
For `COc1ccc2[nH]cc(CCN3C(=O)c4ccc(C(=O)O)cc4C3=O)c2c1`, the inhibition was 60.8% (active).
In the case of `Cc1nn(CC(=O)Nc2ccc3c(c2)OCO3)c(C)c1[N+](=O)[O-]` it was -8.73%; in that of `COc1cccc(OC)c1C(=O)NC(=S)Nc1ccc(N2CCOCC2)c(Cl)c1`, 44.5%; in that of `COc1ccccc1/C=C/C(=O)NC(=S)N1CCOCC1`, 106% (active).
As for `CC(C)(C)NC(=O)NC(=O)COC(=O)Cc1ccc(Cl)cc1Cl`, the figure is 16.6%.
As for `CCOc1ccc(N=Cc2c(O)n(-c3cccc(C)n3)c(=O)c3ccccc23)cc1`, the figure is -15.9%.
On to `O=C(Cn1cnc2c(cnn2-c2ccc(F)cc2)c1=O)NCCc1ccccc1`, for which the inhibition was -0.429%.
As for `Cc1ccc(S(=O)(=O)N2CCN(c3ccccc3)CC2)cc1C`, the figure is -9.21%; as for `CC(=O)c1ccccc1OCc1ccc(C(=O)c2ccccc2)cc1`, 10.9%; as for `O=C(c1cccs1)N(Cc1cc2ccccc2[nH]c1=O)CC1CCCO1` (stereo not drawn), -16%.
As for `Cc1ccn2c(c1)nc(=O)c1cc(S(=O)(=O)N3CCC(C)CC3)ccc12`, the figure is 14.3%; as for `CCOc1nc(-c2ccc(OC)cc2)ccc1-c1noc(-c2cc(OC)c(OC)c(OC)c2)n1`, 11.8%.
In the case of `Cc1cccc(C(=O)Nc2nnc(Cc3c[nH]c4ccccc34)s2)c1` it was -6.89%.
For the compound `CC(=O)N/C(=N/c1nc(C)cc(C)n1)Nc1ccc(F)cc1F`, the inhibition was -13.6%.
Regarding `COc1ccc(CN2CC(C(=O)NCCc3ccc(Cl)cc3)CC2=O)cc1` (stereo not drawn), the inhibition is -11.7%.
In the case of `O=C(NC(=S)Nc1ccc(Cl)cc1Cl)C1CC1` it was 97.9% (active).
As for `O=C(Nc1ccccc1C(F)(F)F)c1cc(-c2ccc(O)cc2)on1`, the inhibition was 54.9% (active).
As for `Cc1nc2ccc(C(=O)N(C)CC3CCCN(CCc4ccc(Cl)cc4)C3)cc2[nH]1` (stereo not drawn), the figure is -8.28%; as for `Cc1nn(C)cc1/C=N/NC(=O)c1sc2ccccc2c1Cl`, 25%; as for `CC(=O)Nc1ccccc1OC(C)C(=O)N1CCC(C)CC1` (stereo not drawn), -7.84%.
Take `CC(=O)Nc1ccc(S(=O)(=O)Nc2cc(C)cn(Cc3ccc(C)cc3)c2=O)cc1`: the inhibition is 20.8%.
Take `O=C(Nc1cccc2cccnc12)C(F)(F)F`: the inhibition is -8.11%.
In the case of `O=C(OCC(=O)c1c[nH]c2ccccc12)c1cccc(O)c1` it was 69.8% (active).
`O=c1c2cc(-c3ccccc3)sc2nc2n1N=C(c1cccs1)CS2`: the inhibition is 100% (active).
As for `CCCCN(CCCC)CCCNC(=O)CN1C(=O)COc2ccc(S(=O)(=O)N3CCC(C)CC3)cc21`, the figure is -6.42%.
Turning to `O=C(CNC(=O)[C@@H]1Cc2ccccc2CN1)NC1CCCCC1`, the inhibition is -13.1%.
For the compound `CC1CCN(S(=O)(=O)c2nnc(NC(=O)COc3ccccc3F)s2)CC1`, the inhibition is 2.6%.
On to `CCN1CCN(c2ccc(S(=O)(=O)N3CCCCC3)cc2NC(=O)Cc2c(Cl)cccc2Cl)CC1`, for which the inhibition is 42.5% (active).
